Results filed as inconclusive are left out. A call without a number means that no potency is given here. The source made the active and inactive calls. The call rests on the fitted dose curve; in most records, active means well fitted inhibition curve with a large enough effect; inconclusive means small, poorly fitted or top-dose-only effect; inactive means flat fitted curve, though single readings scatter.
Tests used:
Assay in all cases: qHTS profiling for inhibitors of Plasmodium falciparum proliferation (AID 504749); further: nearly all actives have a fitted effect of over 60% in size
Details in all cases: P. falciparum in erythrocytes, SYBR Green DNA, 72 h; series mostly up to 28.7 µM
ATS189 = system: ATS189
Outline: (§1)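 Three-day growth assay of blood-stage parasites in erythrocytes (0.3% parasitemia, 2.5% hematocrit) at 37 C, 5% CO2, quantified by SYBR Green DNA staining after overnight detergent lysis.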

ATS95 = system: ATS95
Outline: as §1

C2A = system: C2A
Outline: as §1

CP185 = system: CP185
Outline: as §1

CP192 = system: CP192
Outline: as §1

CP211 = system: CP211
Outline: as §1

CP215 = system: CP215
Outline: as §1

CP217 = system: CP217
Outline: as §1

CP237 = system: CP237
Outline: as §1

CP238 = system: CP238
Outline: as §1

CP247 = system: CP247
Outline: as §1

CP250 = system: CP250
Outline: as §1

CP252 = system: CP252
Outline: as §1

CP256 = system: CP256
Outline: as §1

CP260 = system: CP260
Outline: as §1

CP262 = system: CP262
Outline: as §1

CP191 = system: CP191
Outline: as §1

CP194 = system: CP194
Outline: as §1

CP201 = system: CP201
Outline: as §1

CP203 = system: CP203
Outline: as §1
Potency means the concentration at half of the fitted maximal effect.

## C[C@@H](CN(C)C)CN1c2ccccc2Sc2ccccc21
ATS189
  Potency: inactive
ATS95
  Potency: inactive
C2A
  Potency: inactive
CP185
  Potency: inactive
CP192
  Potency: inactive
CP211
  Potency: inactive
CP215
  Potency: inactive
CP217
  Potency: inactive
CP237
  Potency: inactive
CP238
  Potency: inactive
CP247
  Potency: inactive
CP250
  Potency: inactive
CP252
  Potency: inactive
CP256
  Potency: inactive
CP260
  Potency: inactive
CP262
  Potency: inactive

## NC(=O)C(=O)N/N=C/c1ccc([N+](=O)[O-])o1
ATS189
  Potency: inactive
ATS95
  Potency: inactive
C2A
  Potency: inactive
CP185
  Potency: inactive
CP191
  Potency: inactive
CP217
  Potency: inactive
CP237
  Potency: inactive
CP238
  Potency: inactive
CP247
  Potency: inactive
CP250
  Potency: inactive
CP252
  Potency: inactive
CP256
  Potency: inactive
CP260
  Potency: inactive
CP262
  Potency: inactive

## c1ccc(-c2ccc(C(c3ccccc3)n3ccnc3)cc2)cc1 (stereo unspecified)
ATS189
  Potency: 8.91 µM (active)
CP185
  Potency: 10 µM (active)
CP191
  Potency: 11.2 µM (active)
CP192
  Potency: 10.7 µM (active)
CP211
  Potency: 19 µM (active)
CP215
  Potency: 15.1 µM (active)
CP217
  Potency: 8.91 µM (active)
CP237
  Potency: 8.91 µM (active)
CP247
  Potency: 7.94 µM (active)
CP252
  Potency: 10 µM (active)
CP262
  Potency: inactive

## CN1CCN(CCCN2c3ccccc3Sc3ccc(S(=O)(=O)N(C)C)cc32)CC1
ATS189
  Potency: 3.55 µM (active)
CP185
  Potency: inactive
CP191
  Potency: 3.98 µM (active)
CP192
  Potency: inactive
CP194
  Potency: inactive
CP201
  Potency: inactive
CP211
  Potency: inactive
CP217
  Potency: 3.98 µM (active)
CP237
  Potency: 3.98 µM (active)
CP252
  Potency: inactive
CP262
  Potency: inactive

## Oc1ccc(Cl)c2cccnc12
ATS189
  Potency: inactive
ATS95
  Potency: inactive
C2A
  Potency: inactive
CP185
  Potency: inactive
CP192
  Potency: inactive
CP194
  Potency: inactive
CP201
  Potency: inactive
CP211
  Potency: inactive
CP215
  Potency: inactive
CP217
  Potency: inactive
CP238
  Potency: inactive
CP247
  Potency: inactive
CP250
  Potency: inactive
CP252
  Potency: inactive
CP256
  Potency: inactive

## CN1CCN(C(c2ccccc2)c2ccccc2)CC1
ATS189
  Potency: inactive
C2A
  Potency: inactive
CP185
  Potency: inactive
CP191
  Potency: inactive
CP192
  Potency: inactive
CP201
  Potency: inactive
CP211
  Potency: inactive
CP217
  Potency: inactive
CP238
  Potency: inactive
CP247
  Potency: inactive
CP250
  Potency: inactive
CP252
  Potency: inactive
CP256
  Potency: inactive
CP260
  Potency: inactive
CP262
  Potency: inactive

## CCOC(=O)c1cccc(N)c1
ATS189
  Potency: inactive
ATS95
  Potency: inactive
C2A
  Potency: inactive
CP185
  Potency: inactive
CP191
  Potency: inactive
CP217
  Potency: inactive
CP237
  Potency: inactive
CP238
  Potency: inactive
CP247
  Potency: inactive
CP250
  Potency: inactive
CP252
  Potency: inactive
CP256
  Potency: inactive
CP260
  Potency: inactive
CP262
  Potency: inactive

## CC(C)NC[C@@H](O)COc1cccc2ccccc12
ATS189
  Potency: 10 µM (active)
C2A
  Potency: inactive
CP192
  Potency: inactive
CP201
  Potency: inactive
CP211
  Potency: inactive
CP237
  Potency: 5.01 µM (active)
CP250
  Potency: inactive
CP260
  Potency: 12.6 µM (active)
CP262
  Potency: inactive

## Cc1c(C(N)=O)cc([N+](=O)[O-])cc1[N+](=O)[O-]
ATS189
  Potency: inactive
ATS95
  Potency: inactive
C2A
  Potency: inactive
CP185
  Potency: inactive
CP191
  Potency: inactive
CP194
  Potency: inactive
CP201
  Potency: inactive
CP203
  Potency: inactive
CP211
  Potency: inactive
CP215
  Potency: inactive
CP217
  Potency: inactive
CP237
  Potency: inactive
CP238
  Potency: inactive
CP247
  Potency: inactive
CP250
  Potency: inactive
CP252
  Potency: inactive
CP256
  Potency: inactive
CP260
  Potency: inactive
CP262
  Potency: inactive

## C[C@@H]1C[C@H]2[C@@H]3CCC4=CC(=O)C=C[C@]4(C)[C@@]3(F)[C@@H](O)C[C@]2(C)[C@H]1C(=O)CO
ATS189
  Potency: 0.316 µM (active)
ATS95
  Potency: inactive
C2A
  Potency: inactive
CP185
  Potency: inactive
CP191
  Potency: inactive
CP194
  Potency: inactive
CP201
  Potency: inactive
CP211
  Potency: inactive
CP215
  Potency: inactive
CP217
  Potency: inactive
CP238
  Potency: inactive
CP247
  Potency: inactive
CP250
  Potency: inactive
CP252
  Potency: inactive
CP256
  Potency: inactive
CP260
  Potency: inactive
CP262
  Potency: inactive

## Oc1c(I)cc(Cl)c2cccnc12
ATS189
  Potency: 12.6 µM (active)
ATS95
  Potency: inactive
C2A
  Potency: 11.2 µM (active)
CP185
  Potency: 11.2 µM (active)
CP191
  Potency: 11.2 µM (active)
CP194
  Potency: inactive
CP201
  Potency: inactive
CP211
  Potency: inactive
CP217
  Potency: 8.91 µM (active)
CP237
  Potency: inactive
CP238
  Potency: 11.2 µM (active)
CP247
  Potency: 12.6 µM (active)
CP250
  Potency: 5.01 µM (active)
CP252
  Potency: 11.2 µM (active)
CP256
  Potency: 2.51 µM (active)

## COc1c(C)c2c(c(O)c1C/C=C(\C)CCC(=O)O)C(=O)OC2
ATS189
  Potency: 2.51 µM (active)
ATS95
  Potency: 3.16 µM (active)
C2A
  Potency: 2.82 µM (active)
CP185
  Potency: 3.16 µM (active)
CP191
  Potency: 2.82 µM (active)
CP194
  Potency: 4.55 µM (active)
CP201
  Potency: 5.73 µM (active)
CP203
  Potency: 3.22 µM (active)
CP211
  Potency: 4.55 µM (active)
CP215
  Potency: 3.22 µM (active)
CP217
  Potency: 2.51 µM (active)
CP237
  Potency: 3.55 µM (active)
CP238
  Potency: 3.16 µM (active)
CP250
  Potency: 3.16 µM (active)
CP252
  Potency: 2.51 µM (active)
CP256
  Potency: 3.16 µM (active)
CP260
  Potency: 3.16 µM (active)

## CCOc1ccc(Cc2nccc3cc(OCC)c(OCC)cc23)cc1OCC
ATS189
  Potency: inactive
ATS95
  Potency: inactive
C2A
  Potency: inactive
CP185
  Potency: inactive
CP192
  Potency: inactive
CP238
  Potency: inactive
CP247
  Potency: inactive
CP250
  Potency: inactive
CP252
  Potency: inactive
CP260
  Potency: inactive
CP262
  Potency: inactive

## COc1cc(-c2ccc(=O)[nH]n2)ccc1OC(F)F
ATS189
  Potency: inactive
ATS95
  Potency: 0.251 µM (active)
C2A
  Potency: inactive
CP201
  Potency: inactive
CP217
  Potency: inactive
CP237
  Potency: 0.112 µM (active)
CP250
  Potency: inactive
CP252
  Potency: inactive
CP256
  Potency: 3.16 µM (active)

## CCCCOc1cc(C(=O)NCCN(CC)CC)c2ccccc2n1
ATS189
  Potency: inactive
ATS95
  Potency: inactive
C2A
  Potency: inactive
CP185
  Potency: inactive
CP192
  Potency: inactive
CP194
  Potency: inactive
CP201
  Potency: inactive
CP203
  Potency: inactive
CP211
  Potency: inactive
CP215
  Potency: inactive
CP217
  Potency: inactive
CP237
  Potency: inactive
CP238
  Potency: inactive
CP247
  Potency: inactive
CP250
  Potency: inactive
CP252
  Potency: inactive
CP256
  Potency: inactive
CP260
  Potency: inactive

Source: PubChem BioAssay (NCATS)
